PubChem BioAssay AID504850 (National Center for Advancing Translational Sciences (NCATS), 2011)
In all, about 2,300 compounds went through this assay and about 1,200 (52%) were called active. About 34% were inconclusive and are not listed. The call rests on the fitted dose curve; in most records, active means well fitted inhibition curve with a large enough effect; inconclusive means small, poorly fitted or top-dose-only effect, or effect the other way; inactive means no such curve, though single readings can be large or run the other way. The set was probably picked from earlier hits. The list shows a part of the results.

test: Confirmation screen for delayed death inhibitors of the malarial parasite plastid, 48 hour incubation; further: nearly all actives have a fitted effect of over 65% in size; conditions: P. falciparum-infected erythrocytes, luciferase growth; series mostly up to 28.7 µM
Outline: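 Erythrocytes infected with luciferase-expressing P. falciparum (2% hematocrit, 0.1% parasitemia) incubated with compounds 48 hours at 37 C, 5% CO2, in RPMI/Albumax. Growth inhibition scored as reduced luminescence after detection reagent.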
Potency means the concentration at half of the fitted maximal effect.

SMILES	Potency
Cc1cc(C)cc(CC(Cc2nc3ccccc3[nH]2)c2nc3ccccc3[nH]2)c1 (stereo unspecified)	2.24 µM (active)
CC(C)N1CCC2(CC1)N=C(c1ccc3c(c1)OCO3)CC(c1cc(Cl)ccc1O)N2 (stereo unspecified)	2.82 µM (active)
Cc1cc(C(=O)NC2CCCc3c2cnn3-c2cccc(C)c2C)no1 (stereo unspecified)	inactive
CCN(CC)c1ccc(/C=N/Nc2nc3ccccc3[nH]2)cc1	2.82 µM (active)
CN(C)S(=O)(=O)c1cccc(NC(=S)N/N=C/c2cc(Br)ccc2O)c1	3.55 µM (active)
O=C(CCN1C(=O)/C(=C/c2ccccc2Cl)SC1=S)N1CCOCC1	15.8 µM (active)
COc1ccc2[nH]c3c(c2c1)CCN1C(=O)N([C@@H](C)C(=O)NCCc2ccc(F)cc2)C(=O)[C@]31C	12.6 µM (active)
CCCN1CCN(C(=O)C2CCN(S(=O)(=O)c3ccc4c(c3)NC(=O)C(C)S4)CC2)CC1 (stereo unspecified)	12.6 µM (active)
Cc1ccccc1-c1nnc(NC(=O)c2ccc(N3C(=O)CCC3=O)cc2)s1	14.1 µM (active)
Cc1ccc(S(=O)(=O)N(Cc2ccccc2)C(C)C)cc1	inactive
Cc1cccc(N(Cc2ccccc2)C(=O)CN2C(=O)NC3(CCCCC3C)C2=O)c1 (stereo unspecified)	12.6 µM (active)
CC(C)n1nc(C(=O)Nc2cccc(S(=O)(=O)NCc3ccco3)c2)c2ccccc2c1=O	11.2 µM (active)
Cn1cc([N+](=O)[O-])c(C(=O)Nc2ccn(C34CC5CC(CC(C5)C3)C4)n2)n1	inactive
COc1cccc(C(=O)/C=C/c2ccc(OCC#N)c(OC)c2)c1	10 µM (active)
CCOC(=O)Cn1c(S(=O)(=O)Cc2cccc(F)c2)nc(-c2ccccc2)c1-c1ccccc1	11.2 µM (active)
COCCN(C(=O)c1ccccc1F)c1nnc(-c2ccc(OC)cc2)s1	10 µM (active)
Cn1nnnc1Sc1ncnc2scc(-c3cccc(S(C)(=O)=O)c3)c12	12.6 µM (active)
CCOC(=O)N1CCN(C(=O)c2ccc3c(c2)N(Cc2cc(C)ccc2C)C(=O)c2ccccc2S3=O)CC1 (stereo unspecified)	4.47 µM (active)
C=CCNC(=O)c1onc(CSc2ccc(F)c(F)c2)c1C(=O)O	inactive
CCOC(=O)c1c(-c2cccc(C)c2)csc1NC(=O)c1c(-c2ccccc2)noc1C	11.2 µM (active)
Cc1ccc(C(=O)NC2CCCC2)cc1S(=O)(=O)N1CCCCC1	11.2 µM (active)
Cc1cc(C)cc(C(=O)NC(CC(N)=O)c2ccc(NCC3CC3)c([N+](=O)[O-])c2)c1 (stereo unspecified)	inactive
CCOC(=O)c1c(-c2ccc(C)cc2C)csc1NC(=O)CSc1nnnn1C	4.47 µM (active)
Fc1ccc(Nc2nc(N3CCOCC3)nc(N3CCOCC3)n2)cc1	14.1 µM (active)
COc1cc(/C=C2\COC/C(=C\c3cc(OC)c(OC)c(OC)c3)C2=O)cc(OC)c1OC	2.82 µM (active)
NC(=O)c1ccc(NC(=O)C#Cc2ccccc2)cc1	5.01 µM (active)

SMILES	Potency
CCOC(=O)c1c(C)sc2c1N(C(=O)CCl)c1cc(Cl)ccc1S2	3.98 µM (active)
Cc1ccc(C(=O)NCCc2nnc3ccc(SCC(=O)NCc4ccc(F)cc4)nn23)cc1	10 µM (active)
CCCCOc1ccc(NC2=NC3(CCCC3)N=C(N)N2)cc1	1.41 µM (active)
CC(=O)Nc1cccc(C(=O)/C=C/c2ccc(C)cc2)c1	15.8 µM (active)
O=C(Nc1cc(Cl)ccc1N1CCCC1)C1=NN(c2ccccc2)C(=O)CC1	14.1 µM (active)
Cc1c(/C=N/Nc2nc3ccccc3[nH]2)c2ccccc2n1C	0.708 µM (active)
C=CCn1c(SCc2cc(=O)n3cc(C)ccc3n2)nnc1-c1ccc(F)cc1	14.1 µM (active)
CN(C)CCn1c(=O)n(Cc2ccco2)c(=O)c2c3c(sc21)CCCCC3	12.6 µM (active)
O=C(NC(Cc1c[nH]c2ccccc12)C(=O)Nc1ccc(F)cc1)c1cccs1 (stereo unspecified)	7.08 µM (active)
CCCNC(=O)COC(=O)c1ccccc1C(=O)c1ccc(Cl)c([N+](=O)[O-])c1	12.6 µM (active)
CC(C)N(C(=O)CSc1nnc(-c2ccc3c(c2)OCO3)n1C)C(C)C	11.2 µM (active)
Cc1[nH]c(C)c(S(=O)(=O)N2CCN(c3cccc(C(F)(F)F)c3)CC2)c1C(=O)N1CCCCC1	inactive
Cc1ccc(C(=O)OCc2nnc(-c3ccc(Br)cc3)o2)cc1	inactive
COc1cc2c(cc1OC)CN(C(=O)c1cccc(S(=O)(=O)N3CCc4ccccc43)c1)CC2	11.2 µM (active)
CCOc1ccc(S(=O)(=O)Nc2cc(S(=O)(=O)N(CC)CC)ccc2N2CCCC2)cc1	2.51 µM (active)
O=C(/C=C/Sc1ncn[nH]1)c1ccc(Cl)cc1	12.6 µM (active)
Cn1ccc(=Nc2ccc(NC(=O)c3ccc(N=c4ccn(C)c5ccc([N+](=O)[O-])cc45)cc3)cc2)cc1	0.199 µM (active)
O=C(Nc1ccccc1F)c1ccc(CN2CCN(c3ccccc3)CC2)cc1	inactive
Cc1cccc(NC(=O)COC(=O)c2cccc3c2C(=O)c2ccccc2C3=O)c1C	15.8 µM (active)
CCCCNC(=O)c1onc(CSc2cc(C)ccc2C)c1C(=O)O	inactive
Cc1cc(C)n2nc(C(=O)N/N=C/c3c4ccccc4cc4ccccc34)nc2n1	8.91 µM (active)
Cc1c(C(=O)N2CCC(n3nccc3NC(=O)C3CC3)CC2)[nH]c2ccc(Cl)cc12	11.2 µM (active)
COc1cccc(NC(=O)[C@H](Cc2c[nH]c3ccccc23)NC(=O)[C@@H]2Cc3ccccc3CN2)c1	14.1 µM (active)
CCn1c(=O)c(CCC(=O)N2CCOCC2)c(C)c2c(C)nn(-c3ccccc3)c21	14.1 µM (active)
CC(C)NC(=O)NC(=O)COC(=O)c1ccccc1Oc1ccccc1	inactive
CCOC(=O)C(C(=O)OCC)C(Nc1cccc(Br)c1)c1ccccc1 (stereo unspecified)	14.1 µM (active)

SMILES	Potency
O=C(N/N=C/c1ccccn1)c1cc([N+](=O)[O-])cc([N+](=O)[O-])c1	10 µM (active)
Cc1ccc(NC(=O)CSc2cccc3cccnc23)c(C)c1	inactive
Nc1nc(SCC(=O)NCC2CCCO2)[nH]c(=O)c1NC(=O)c1ccc(F)c(F)c1 (stereo unspecified)	12.6 µM (active)
Cc1ccc(NC(=O)CN2C(=O)S/C(=C\c3ccccn3)C2=O)cc1C	inactive
O=C(N/N=C/c1cccn1-c1ccc([N+](=O)[O-])cc1)c1cccnc1	10 µM (active)
CC1(C)COC(/C=C/c2cccc([N+](=O)[O-])c2)=N1	14.1 µM (active)
Cc1ccc(C(=O)OCc2nc(N)nc(Nc3ccccc3C)n2)cc1	12.6 µM (active)
CCOC(=O)CSc1nc2sc3c(c2c(=O)n1C1CCCCC1)CCN(C)C3	3.16 µM (active)
Cc1ccc(-n2nnnc2SCC(=O)Nc2ccccc2-c2ccccc2)cc1C	inactive
COc1ccc(NC(=O)c2cc([N+](=O)[O-])ccc2N2CCN(C)CC2)cc1	inactive
CCCCNC(=O)c1ccc(CS(=O)(=O)c2cccc(C(F)(F)F)c2)o1	inactive
CCOC(=O)C1CCN(C(=O)C(=O)Nc2ccc3nc4n(c(=O)c3c2)CCCCC4)CC1	14.1 µM (active)
CC(=O)/C=C/c1ccc2ccccc2n1	12.6 µM (active)
Cc1cc(C)c(/C=C(\C#N)C(N)=S)c(C)c1	inactive
COc1cccc(Nc2ccc(N3CCCCC3)cc2)c1OC	6.31 µM (active)
COc1cc(/C=C(/C(=O)c2cccs2)c2nc3ccccc3[nH]2)ccc1O	8.91 µM (active)
Cc1ccc(-n2ncc3c2CC(C)(C)CC3NC(=O)c2c(C)noc2C)cc1 (stereo unspecified)	11.2 µM (active)
Cc1cc(Sc2nnc(N)s2)c2ccccc2n1	10 µM (active)
CCCN1CCC(NC(=O)CC2C(=O)NCCN2Cc2cccc(OC)c2)CC1 (stereo unspecified)	inactive
O=C(CSc1nc2ccccc2n1-c1ccccc1)Nc1ncc(Cl)cc1Cl	11.2 µM (active)
O=C(COc1cccc2ccccc12)Nc1ccc(Cl)cc1C(=O)O	inactive
Cc1nn(C(C)C(=O)NCCC2=CCCCC2)c(=O)c2nn(-c3ccccc3)c(C)c12 (stereo unspecified)	12.6 µM (active)
Cc1cccc(-c2ccc3ncnc(NCc4cccs4)c3c2)c1	7.08 µM (active)
O=C(Cn1ncc2c3ccccc3n(Cc3cccc(Cl)c3)c2c1=O)NCc1ccccn1	14.1 µM (active)
COC(=O)c1ccccc1SC1CC(=O)N(c2ccccc2)C1=O (stereo unspecified)	inactive
Cn1c(=O)c(=O)n(C)c2cc(N3CCCCC3)c(NS(=O)(=O)c3ccc(Br)cc3)cc21	11.2 µM (active)

SMILES	Potency
COc1ccc(CCNC(=O)c2cc3c(=O)n4cccc(C)c4nc3n(Cc3ccco3)c2=N)cc1OC	12.6 µM (active)
C=C(C)n1c(=O)n(Cc2ccccc2C)c2ccccc21	12.6 µM (active)
Cc1ccc(S(=O)(=O)N(CC(=O)NCc2ccco2)c2ccccc2C)cc1	12.6 µM (active)
Nc1cccc2c1C(=O)N(C(=O)/C=C/c1ccc(F)cc1)C2=O	inactive
COc1ccc(C)cc1N(CC(=O)Nc1ccc(S(=O)(=O)N2CCCC2)cc1)S(C)(=O)=O	15.8 µM (active)
CCOC(=O)c1cc(-c2ccc(C)cc2)n(CCC(=O)NCCN(C)C)c1C	11.2 µM (active)
Cc1cccc(N2CCN(C(=O)C3CCN(c4ncnc5c4nc4n5CCCCC4)CC3)CC2)c1C	14.1 µM (active)
CCOC(=O)c1c(NC(=O)c2c(-c3ccccc3)noc2C)sc(C)c1-c1ccccc1	6.31 µM (active)
Nc1ccc2nc(-c3ccc(-c4nc5ccc(N)cc5[nH]4)cc3)[nH]c2c1	7.08 µM (active)
CCCC(=O)Nc1nnc(CC(=O)N2CCCC2)s1	inactive
COc1ccccc1NC(=O)c1ccc(S(=O)(=O)NCc2ccco2)cc1	inactive
O=C(Nn1c(-c2ccccc2)nc2ccccc2c1=O)c1ccco1	inactive
O=C(NCCCn1ccnc1)C(=O)NCC1OCCN1S(=O)(=O)c1ccc(F)cc1 (stereo unspecified)	inactive
CCn1c(Cc2ccccc2)nnc1SCC(=O)Nc1nc(C)cs1	12.6 µM (active)
C=CCNC(=O)c1onc(CSc2ccc(Cl)cc2)c1C(=O)O	inactive
O=C(CCl)c1ccc2c(c1)CCN2C(=O)C1CCCCC1	11.2 µM (active)
O=C(Nc1ccc(F)cc1F)c1ccc2c(c1)[nH]c(=O)n2Cc1ccc(F)cc1	12.6 µM (active)
CCOc1ccc(S(=O)(=O)N2CCN(C(=O)CCOc3ccccc3C)CC2)cc1	12.6 µM (active)
Cc1ccc(-n2c(-c3ccc(Cl)cc3)c[n+]3c2CCC3)cc1	0.355 µM (active)
CCN(CCN1CCCC1)C(=O)c1cc(COc2ccccc2SC)on1	15.8 µM (active)
Cc1onc(-c2ccccc2Cl)c1C(=O)N1CC(C)CC(C)C1 (stereo unspecified)	inactive
Cn1nnnc1Sc1ncnc2scc(-c3ccc[nH]3)c12	12.6 µM (active)
CCN1CCCC1CNC(=O)CS(=O)(=O)Cc1nc(-c2ccccc2C)oc1C (stereo unspecified)	11.2 µM (active)
